Hits are enriched below; roughly 12% of the tested compounds scored in any of these assays.
Lassa entry inh: Lassa virus entry inhibition | Lassa virus pseudotype entry inhibition, cell reporter | Potency, µM (series often up to 37.9 µM), without a hit: top-dose activity change, negative = inhibition, most hits filed as inhibitors | 300,000 tested, 1.2% active | AID 540256; calls by dose curve; tested in HEK293 cells; note: potency is the fitted concentration of half-maximal effect; % is set by controls: 0 for no effect and ±100 for the full control effect; nearly all actives have a fitted effect of over 50% in size
Cycloheximide cs: counter-screen for Shiga toxin inhibitors: cycloheximide protein synthesis inhibition | 300,000 tested, 12% active | max response, % | cell reporter, cycloheximide protein synthesis inhibition counterscreen | AID 2314; in the data active = max response mostly above about 13%, no sharp cut-off; inactive = mostly below about 14%; note: read at 38.3 µM for the half of the compounds with a filed dose; 0% is about no effect
MARV entry inh: inhibitors of Marburg virus binding or cell entry | Marburg virus pseudotyped entry inhibition, cell reporter | Potency, µM (titrated, usually from 37.8 µM), inactives show top-dose activity change, negative = inhibition, actives largely listed as inhibitors | 300,000 tested, 1.8% active | AID 540276; calls by dose curve; tested in HEK293 cells; note: potency is the fitted concentration of half-maximal effect; % is set by controls: 0 for no effect and ±100 for the full control effect
Shiga toxin inh: blocks Shiga toxin action in Vero cells | Vero cells, Shiga toxin protein synthesis inhibition reporter | inhibition, % at 38.7 µM | 290,000 tested, 9.2% active | AID 2315; in the data active = inhibition mostly above about 28%, no sharp cut-off; inactive = mostly below about 43%; note: 0% is about no effect
* hit, by the source's call; ? = inconclusive; · = not tested or not shown; + = active, no number; [ ] = dose if it differs, or a comment.

SMILES	Lassa entry inh	Cycloheximide cs	MARV entry inh	Shiga toxin inh
CC(CCc1ccccc1)NC(=S)NC(=O)c1ccco1 (centres undefined)	?	8	15%[46.1 µM]	21
Cc1ccccc1N(CC(=O)Nc1ccc(F)cc1)S(C)(=O)=O	?	-1	10%[46.1 µM]	-5
O=C(Nc1ccc(-c2nc3ncccc3o2)cc1)c1ccc(Br)o1	?	9	-4%	-28
COc1ccc2c(c1OC)C(=O)OC2Nc1nc(-c2cc3ccccc3oc2=O)cs1 (centres undefined)	?	59*	?	68*
O=C(Cn1nnc2ccccc21)c1ccccc1	?	20*	37%	-4
CCCCCCOC(=O)C(C#N)c1nc2ccccc2nc1N1CCN(CC)CC1 (centres undefined)	?	-4	4.6µM*	2
CCOc1ccc(/C=N/NC(=O)c2[nH]ncc2Br)c(O)c1	1.8µM*	35*	6.5µM*	49*
CCCN(CCC)c1ncnc2c1cnn2-c1ccc(OC)cc1	?	30*	?	66*
O=C(Nc1ccc(CN2CCOCC2)cc1)c1ccco1	?	28*	?	51*
C=CCn1c(SCc2csc(-c3ccc(Cl)cc3)n2)nnc1-c1ccccc1OC	-13%	2	?	31
CCCN(CCC)C1=N/C(=C\c2ccco2)C(=O)N1c1ccccc1	16%	14	-3%	-5
COc1ccc(OC[C@@H]2CC3[C@@H](CC[C@@H](C)[C@H]3c3ccc(Br)cc3)C(=O)O2)cc1 (some centres undefined)	?	·	-5%[14.2 µM]	·
N#CCSc1nnc2ccc3ccccc3n12	21%	13*	19%	+
COC(=O)c1cccc(CSC(=S)N2CCCC2)c1	·	30*	·	36
CCOC(=O)Nc1ccc(NC(=O)c2ccccc2F)cc1	·	18*	·	85*
Oc1ccc(N=Nc2ccccc2)o1	·	30*	·	42*
CS(=O)(=O)N(CC(=O)NC1CCCC1)C1CCCCC1	6%	-3	1%[46.1 µM]	-6
CC(=O)c1ccc(NC(=O)CSc2nnc(NC(=O)CN3CCOCC3)s2)cc1	29%	18	?	62*
O=C(CNCc1ccccc1)Nc1ccc(Cl)cc1	·	28*	·	79*
O=C(CSc1nc2ccccc2c(=O)n1-c1ccc(F)cc1)Nc1cc(S(=O)(=O)N2CCOCC2)ccc1Cl	?	1	-2%	-5
N#CCSc1nnc(-c2ccc3c(c2)OCO3)o1	21%	14*	?	24*
Nc1cc(-c2ccccc2)ccc1O	0%	37*	-5%	29*
COc1ccc(CNC(=O)CN2C(=O)c3ccccc3C2=O)cc1	·	8	·	11
O=C1NC(=O)N(Cc2ccccc2F)C1=O	·	1	·	3
Cc1nc2c(-c3ccccc3)c[nH]n2c(=O)c1Cc1ccccc1	?	62*	9.2µM*	121*
SMILES	Lassa entry inh	Cycloheximide cs	MARV entry inh	Shiga toxin inh
CCOC(=O)CC(=O)Nc1nc2ccccc2s1	2%	14	2%	31
CCOc1ccccc1CNC(=O)CN1C(=O)C2CCCCN2c2ccc(C(=O)N(C)C)cc21 (centres undefined)	-3%[46.1 µM]	·	·	·
Cc1cc[n+](-c2[nH]c(=O)sc2/C=N/N=C(\[O-])c2ccccc2)cc1C	10%	39*	3%[46.1 µM]	74*
COC(=O)[C@@H](NC(=O)Nc1cccc(OC)c1)C(C)C	15%	-4	2%	-3
CCn1c(SCC(=O)c2cccs2)nnc1-c1cccs1	?	27*	23%	31
O=C(COC(=O)c1ccccn1)Nc1ccc2c(c1)OCCO2	8%	·	-26%	·
COc1ccc(CCC(=O)Nc2cnc3ccccc3c2)cc1	-14%[46.1 µM]	32*	?	79*
COc1ccc2c(c1OC)C(=O)OC2Nc1nc(-c2cc3cc([N+](=O)[O-])ccc3oc2=O)cs1 (centres undefined)	0%	8	15%	-3
CC(C)CCNC(=O)c1nnc(Cc2ccc(Cl)cc2)o1	·	1	·	36
Cc1nc(N)sc1-c1csc(Nc2ncccn2)n1	3%	44*	?	42*
Cc1nc(NC(=S)NC(=O)c2cncc(Br)c2)ccc1Br	-13%	1	6%[14.2 µM]	10
CCOc1ccc(-n2nc(CO)c(C(=O)NCc3cccs3)n2)cc1	?	·	3%[46.1 µM]	·
O=C1CCCN1CCCNc1ncnc2c1cnn2-c1ccc(Cl)cc1	·	28*	·	29*
Cc1cc(C)cc(NC(=O)c2cccc(N3CCCS3(=O)=O)c2)c1	7%[46.1 µM]	·	·	·
N/C(=N\OC(=O)CCCOc1ccccc1)c1ccc(Br)cc1	-11%	1	-2%	-11
Cc1cc(C(=O)N/N=C/c2cc(Br)ccc2OC(=O)c2ccc(Br)cc2)n[nH]1	·	1	-5%	13
O=C(NCc1ccco1)C1CC(c2ccc(Cl)cc2)=NO1 (centres undefined)	-4%[46.1 µM]	27*	-5%[46.1 µM]	32
O=C(CCSc1ccccc1)NC1CCCCCC1	-1%	33*	11%[46.1 µM]	98*
Cc1ccc(N(C)C(=O)c2cnn(-c3ccccc3)c2C)c(C)c1	-4%[46.1 µM]	-1	-18%[46.1 µM]	·
CCn1ccc(C(=O)Nc2ncc(C)s2)n1	·	28*	·	57*
CCN(CC)c1nc(C)c(C(C)=O)cc1C#N	3%	1	3%	-28
O=C(O)CCc1nn2c3ccccc3nc2n(Cc2ccccc2)c1=O	-8%	-3	22%[46.1 µM]	4
COc1ccccc1NC(=O)C1=C(C)Nc2nc(SC)nn2C1c1ccccc1Cl (centres undefined)	1%[46.1 µM]	·	3%[46.1 µM]	·
N#C/C(=C/c1ccc(-c2cc(C(=O)O)cc(C(=O)O)c2)o1)c1nc2ccccc2s1	·	8	·	-1
COc1ccc(CCC(=O)OCC(=O)Nc2ccc(OC)c(OC)c2)cc1OC	17%[46.1 µM]	-3	?	-9
SMILES	Lassa entry inh	Cycloheximide cs	MARV entry inh	Shiga toxin inh
COc1ccc2c(c1)C(=O)CC(c1ccc3c(c1)OCCO3)O2 (centres undefined)	-17%	43*	?	61*
CCCN(c1ccccc1F)S(=O)(=O)c1c[nH]c(C(=O)OC)c1	·	-3	·	-19
COCC(=O)Nc1ccc(Nc2ccccc2)cc1	-2%	12	-9%	61*
CN(C)c1cc(N/N=C/c2ccc(Cl)cc2)nc(N(C)C)n1	12µM*	11	?	44
Cc1nc(NC(=S)NC(=O)c2cccs2)sc1C(=O)N(C)C	10%	10	24%	23
COc1ccc(-c2coc3c2c(C)cc2oc(=O)cc(C)c23)cc1	4%[46.1 µM]	·	1%[46.1 µM]	·
Cc1cc(NC(c2cccnc2)c2ccc3cccnc3c2O)no1 (centres undefined)	?	-4	?	-10
O=C(CSc1nnc(C2CC2)n1CC1CCCO1)Nc1ccc(Cl)cc1 (centres undefined)	1%	13	10%[46.1 µM]	31*
Cc1ccc2nc(-c3ccc(NC(=O)COC(=O)c4cncc(Br)c4)cc3)sc2c1	?	39*	?	64*
COc1ccc(-c2cc(C(=O)N3CCCCC3)no2)cc1OC	1%	39*	?	77*
O=C1C(=O)N(c2cccc(Cl)c2)C(c2ccccc2[N+](=O)[O-])/C1=C(\O)c1ccccc1 (centres undefined)	-18%	19*	0%	37
Cc1nc2sccn2c1-c1csc(NCc2ccccc2)n1	-29%	14	?	29
C=CC(=O)N1C/C(=C/c2ccccc2)C(=O)/C(=C\c2ccccc2)C1	?	·	2.8µM*	·
CCc1cccc(NC(=O)CCc2c(C)nn(-c3ccc(N4CCOCC4)nn3)c2C)c1	0%[46.1 µM]	26*	0%[46.1 µM]	27
CNC(=S)Nc1cccc(C(=O)O)c1	6%	-1	2%	-6
